From PubChem BioAssay
Shown are actives, neighbours in structure and some others; about 7.2% of the full set was active somewhere.
FLuc inh – blocks Photinus pyralis firefly luciferase activity; P08659; purified firefly luciferase, luminescence, 8 min; Potency, µM (titrated, usually from 57.1 µM), for the others: at the top dose activity change, negative = inhibition, hits mostly inhibitors; hit rate 2.2% among 72,000; AID 411; also: potency is read from the fitted curve at half-maximal effect; % is scaled to controls: 0 for no effect and ±100 for the full control effect; nearly all actives have a fitted effect of over 40% in size
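Inhibition of light generation by firefly luciferase from ATP and luciferin was profiled with concentration-response curves per sample, ATP held at 10 uM within the enzyme's linear range. Plates were read by luminescence after an 8-minute ambient incubation.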
Bst PK mod – alters activity of Bacillus stearothermophilus pyruvate kinase | purified pyruvate kinase, luminescence ATP production; ribose 5-phosphate activator present at AC10 | Potency, µM | hit rate 1.2% among 51,000 | AID 361; in the data active = potency below about 11 µM; inconclusive = mostly about 12 µM to 25 µM;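 the screen sought inhibitors and activators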;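 also: potency is read from the fitted curve at half-maximal effect; scaled between full activation by ribose 5 phosphate and full inhibition by luteolin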
Tau filament bind – tau filament binding; P10636; recombinant tau filaments, thioflavin S fluorescence, 15 h; filaments grown with octadecylsulfate alongside compound; Potency, µM (top dose mostly 57.1 µM), without a hit: at the highest dose activity change, negative = inhibition; hit rate 2% among 71,000; AID 596;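 also: potency is read from the fitted curve at half-maximal effect; % is scaled to controls: 0 for no effect and ±100 for the full control effect; actives lower thioflavin S fluorescence by blocking filaments or displacing dye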
Target sequence (P10636 whole entry, looked up): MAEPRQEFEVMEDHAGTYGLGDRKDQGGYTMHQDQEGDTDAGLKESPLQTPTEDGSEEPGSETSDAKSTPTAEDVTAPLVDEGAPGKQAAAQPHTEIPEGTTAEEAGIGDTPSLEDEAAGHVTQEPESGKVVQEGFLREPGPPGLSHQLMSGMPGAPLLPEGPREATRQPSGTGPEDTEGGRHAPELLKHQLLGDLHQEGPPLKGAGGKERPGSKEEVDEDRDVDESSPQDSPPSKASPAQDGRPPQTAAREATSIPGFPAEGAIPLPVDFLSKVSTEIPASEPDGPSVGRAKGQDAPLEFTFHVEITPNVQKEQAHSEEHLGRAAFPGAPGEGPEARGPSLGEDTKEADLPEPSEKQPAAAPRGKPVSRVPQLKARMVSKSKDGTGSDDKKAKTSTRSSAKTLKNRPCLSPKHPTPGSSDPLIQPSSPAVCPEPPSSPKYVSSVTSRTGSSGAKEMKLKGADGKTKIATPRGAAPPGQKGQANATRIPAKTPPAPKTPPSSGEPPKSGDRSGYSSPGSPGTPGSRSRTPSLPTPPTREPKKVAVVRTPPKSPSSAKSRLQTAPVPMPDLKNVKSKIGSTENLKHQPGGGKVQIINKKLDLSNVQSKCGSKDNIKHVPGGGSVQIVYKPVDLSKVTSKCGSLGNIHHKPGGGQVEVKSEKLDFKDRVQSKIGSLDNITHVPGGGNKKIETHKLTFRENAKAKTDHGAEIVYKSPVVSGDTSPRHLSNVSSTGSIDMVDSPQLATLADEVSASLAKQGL
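Recombinant tau protein (human, 1 uM final) plus 30 uM ODS in HEPES pH 7.4 with NaCl, DTT and thioflavine S. Compound present from the start; fluorescence at 510 nm after 15 h, 37 C.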
TSHR agonist – activates the human thyroid stimulating hormone receptor; P16473; HEK293-CNG-TSHR cells (CNG channel as cAMP sensor), membrane potential dye, cAMP; Potency, µM (top dose mostly 57.1 µM), for the others: at the top dose activation, usual class: activators; hit rate 0.48% among 73,000; active = well fitted activation curve with a large enough effect in the main read-out, with a control signal flat, not every such curve was filed as active; inconclusive = small, poorly fitted or top-dose-only effect, or a change in a side signal; inactive = no such curve, though single readings can be large or run the other way; % of control where 0% means no effect;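 also: the control signal comes from parental cells without the receptor; potency is read from the fitted curve at half-maximal effect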
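HEK 293 cells stably expressing TSHR and a cAMP-gated CNG channel; parental CNG-only cells as counterscreen. Cells preloaded 60 min with membrane potential dye plus 100 uM RO 20-1724, then compound 30 min; fluorescence read at 590 nm.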
ERK AVP block – blocks ERK signaling stimulated by vasopressin | HEK293-V1b, vasopressin-stimulated pERK AlphaScreen | hit rate 0.99% among 72,000 | Potency, µM (doses to about 57.5 µM), for the others: at the highest dose activity, negative = inhibition, hits mostly inhibitors | AID 995; also: potency is read from the fitted curve at half-maximal effect; % is scaled to controls: 0 for no effect and ±100 for the full control effect; nearly all actives have a fitted effect of over 55% in size
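HEK293 cells stably expressing V1b receptor, preincubated 30 min at 37 °C with compound, then stimulated 5 min with 25 nM vasopressin. Phospho-ERK by AlphaScreen SureFire after 5 h RT; normalized to DMSO and vasopressin; AC50 by Hill fit.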
HEK293 cAMP ctrl – raises cAMP in parental HEK293 cells, TSHR agonist counter-screen. hit rate 2.5% among 73,000. parental HEK293 CNG cAMP sensor, membrane potential fluorescence. Potency, µM (series often up to 57.1 µM), for inactives: top-dose activation, usual class: activators; also: potency is read from the fitted curve at half-maximal effect; % of control where 0% means no effect; nearly all actives have a fitted effect of over 55% in size
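Parental HEK 293 cells stably expressing a cAMP-gated CNG channel were loaded with membrane potential dye containing 100 uM RO 20-1724 for 60 min. Compound added for 30 min; depolarization read as fluorescence intensity at 590 nm.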
parental cAMP – raises cAMP in parental HEK293 cells lacking TSH receptor. shares compounds with TSHR agonist. parental HEK293 CNG biosensor, cAMP membrane potential fluorescence. activity change, negative = inhibition, % at 32.9 µM. 150 tested, under 10 active. AID 953
Numbers without * were called inactive; i = inactive; ? = inconclusive; · = no result given; [ ] = another dose, or the depositor's remark. Unless noted, calls follow the shape of the dose curve; as a rule, active = well fitted curve in the direction sought with a large enough effect; inconclusive = small, poorly fitted or top-dose-only effect, or another doubt; inactive = no such curve, though single readings can be large; an effect the other way counts as inactive or inconclusive.

SMILES	FLuc inh	Bst PK mod	Tau filament bind	TSHR agonist	ERK AVP block	HEK293 cAMP ctrl	parental cAMP
CCOC(=O)CCc1c(C)nc2c(c(C)nn2C(C)(C)C)c1C	2%	·	-7%	25µM*	15%	21%	13
O=C(Cn1nnc(-c2ccc3c(c2)OCO3)n1)N1CCOCC1	1%	>57	3%	5%	-21%	4%	·
CCSCCOC(=O)C1=C(C)N(C)C(=O)NC1c1cc(OC)ccc1OC (stereo not given)	1%	·	15%	25µM*	?	13%	8
COc1cccc(CNc2ccc3nc(-c4ccc(N)cc4)c(OC)n3n2)c1	2%	·	?	-6%	-3%	-12%	·
COc1ccc(-c2nc3cnc(N(C)C)nc3n(C3CC3)c2=O)cc1	-13%[11.4 µM]	·	201%	2%	38%	10%	·
Cc1ccc(S(=O)(=O)N(CC(=O)O)Cc2cccc(C)c2)cc1	·	·	·	?	·	6%	·
CN(C)CCCNC(=O)c1ccc(Cc2nc3ccccc3[nH]2)cc1	·	·	·	-7%	·	-8%	·
Nc1nc(Nc2cccc(F)c2)nc2ccccc12	10µM*	9.4*	-19%	?	-19%	-52%	·
Cc1cc(C(=O)CN(Cc2ccc(F)cc2)S(=O)(=O)c2ccc3c(c2)OCCO3)c(C)n1C	4%	>57	5%	12%	-13%	-1%	·
COc1ccc2[nH]cc(CCNc3ncncc3-c3ccc4c(c3)OCO4)c2c1	2%[2.29 µM]	·	-16%	?	?	?	·
Cc1cnc(NC(=O)c2ccc3c(c2)C(=O)N(Cc2ccco2)C3=O)s1	-11%	>57	-24%	-19%	-27%	-12%	-11[25.6 µM]
N#CCSc1nc2c(c(C3CC=CCC3)c1C#N)CCC2 (stereo not given)	0%	>57	33%	?	15%	10µM*	·
O=c1c(-c2cc(F)cc(F)c2)nc2cncnc2n1Cc1ccccc1Cl	0%[11.4 µM]	·	?	-8%	?	-22%	·
COc1cc(/C=N/n2c(SC)nnc(C(C)(C)C)c2=O)ccc1O	2%	·	6%	0%	-30%	-5%	-8[25.6 µM]
COc1ccc(C(=O)N(Cc2ccco2)Cc2cccs2)c(O)c1	0%	>57	0%	2.5µM*	14%	24%	-7
c1cncc(-c2nnc(-c3cccs3)o2)c1	-1%	>57	1%	2%	-12%	-1%	·
O=c1cnc2cnc(N3CCOCC3)nc2n1CCc1ccccc1	-1%[11.4 µM]	·	-2%	5%	-9%	4%	·
COc1ccc(C2CC(=O)c3c(O)cc(O[C@H]4OC(COC5OC(C)C(O)C(O)[C@@H]5O)C(O)C(O)C4O)cc3O2)cc1O (stereo not given in full)	·	·	·	·	-11%	·	·
Cc1ccc(C(C)C)c(OCC(=O)Nc2ccc(N3CCN(S(C)(=O)=O)CC3)cc2)c1	0%	>57	2%	-38%	-18%	5%	-30[25.6 µM]
Cc1noc(C)c1-c1cc(NCc2ccccc2)ncn1	1%[2.29 µM]	·	-2%	?	-16%	?	·
COCCNc1ncnc2nc[nH]c12	1%	>57	6%	1%[11.4 µM]	-9%	2%	·
O=c1cc(-c2ccccc2)oc2cc(O[C@@H]3O[C@H](CO)[C@@H](O)[C@H](O)[C@H]3O)c(O)c(O)c12	·	·	·	·	-5%	·	·
Cc1ccc(-c2nc(CSCC(=O)N3CCN(c4ccccn4)CC3)c(C)o2)cc1	0%	·	41%	?	9%	?	·
CNc1ccc([N+](=O)[O-])cc1	·	·	-15%	1%	-7%	9%	·
O=C(Nc1ccccc1)N1CCC2(CC1)CCN(C(=O)c1cccc(F)c1)CC2	1%[11.4 µM]	·	-2%	-5%	-13%	1%	·
SMILES	FLuc inh	Bst PK mod	Tau filament bind	TSHR agonist	ERK AVP block	HEK293 cAMP ctrl	parental cAMP
CCOC(=O)c1ccc(NC(=O)c2ccc(CN3CCOCC3)cc2)cc1	-6%	>57	13%	·	32µM*	20%	11
CC(C)[C@@H](CC(=O)N[C@@H]1CCNC[C@H]1C(=O)N[C@H](CC(=O)N[C@@H](CCC(=O)O)CC(=O)O)Cc1c[nH]c2ccccc12)NC(=O)C[C@H](Cc1c[nH]c2ccccc12)NC(=O)[C@@H]1CNCC[C@H]1N	·	·	-7%	?	·	?	·
Cc1occc1-c1nnc(SCC(=O)Nc2ccccc2)n1C(C)c1ccccc1 (stereo not given)	-2%	>57	-20%	7.9µM*	?	31%	-10
CCOc1ccc(C(C)=O)cc1N1C(=O)C2C3C=CC(O3)C2C1=O (stereo not given)	-8%	>57	7%	5%	15%	15%	·
COc1cc(OC)cc(-c2nnc(Nc3nc4c(F)cccc4s3)o2)c1	0%	>57	5%	-5%	3%	1%	·
Cc1cc(N2CCN(c3ccccc3)CC2)n2c(n1)nc1ccccc12	-1%	>57	10%	?	-6%	25µM*	·
CC(=O)N1CCCc2cc(S(=O)(=O)N(CC(C)C)CC(C)C)ccc21	-3%	>57	-5%	13µM*	12%	14%	14
CCc1ccccc1NC1=NCC(=O)N1Cc1ccc(OC)cc1	2%	>57	2%	7.9µM*	-9%	27%	-6
O=c1[nH]c(CSc2nnc(-c3ccncc3)n2Cc2ccco2)nc2ccccc12	1%	>57	7%	1%	4%	1%	·
Cc1onc(-c2ccccc2Cl)c1C(=O)Nc1ccc(-n2nncc2-c2ccco2)cc1	3%	>57	?	6.3µM*	-10%	-6%	-3
CC(C)CO/N=C1/C[C@@H](O)[C@@H](O)[C@@H]2[C@@H]3C(=O)N(Cc4ccccc4)C(=O)[C@H]3CC[C@H]12	3%[11.4 µM]	·	·	?	13%[11.5 µM]	?	·
COCCNC(=O)C(c1ccco1)N(Cc1ccc(OC)cc1)C(=O)Cn1nnc2ccccc21 (stereo not given)	1%	>57	7%	-4%	-7%	2%	·
Cc1cccc2cc3c(N)c(C(=O)N4CCOCC4)sc3nc12	16µM*	?	-25%	-12%	-15%	2%	·
O=C(CN(Cc1ccccc1Cl)C(=O)Cn1nnc(-c2cccs2)n1)NCC1CCCO1 (stereo not given)	-1%	·	-1%	6.3µM*	10%	12%	9
COc1cc(CO)cc(-c2cc(CO)cc(OC)c2OC)c1OC	0%	>57	-6%	1%	28%	1%	·
COC(=O)C1=C(C)NC(=O)NC1c1cn(-c2ccccc2)nc1-c1cccs1 (stereo not given)	-2%	>57	11%	25µM*	-12%	13%	5
